Screening data: PubChem, National Center for Advancing Translational Sciences (NCATS)
Sampled rows, rich in hits. Any-hit rate of the full collection: about 2.4%.
D2 PAM-1 – HTS Assay for Positive Allosteric Modulators of the Human D2 Dopamine Receptor: Primary Screen for Potentiators; HEK293 T-REx D2, calcium flux, EC20 dopamine potentiation; potentiation, % at 10 µM; 0.34% of 340,000 active; AID 485347, 2010;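 active means potentiation over 3 SD above the plate norm, cut at about 30% in these data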; further: 0% is about no effect
Target sequence (P14416 whole entry, looked up): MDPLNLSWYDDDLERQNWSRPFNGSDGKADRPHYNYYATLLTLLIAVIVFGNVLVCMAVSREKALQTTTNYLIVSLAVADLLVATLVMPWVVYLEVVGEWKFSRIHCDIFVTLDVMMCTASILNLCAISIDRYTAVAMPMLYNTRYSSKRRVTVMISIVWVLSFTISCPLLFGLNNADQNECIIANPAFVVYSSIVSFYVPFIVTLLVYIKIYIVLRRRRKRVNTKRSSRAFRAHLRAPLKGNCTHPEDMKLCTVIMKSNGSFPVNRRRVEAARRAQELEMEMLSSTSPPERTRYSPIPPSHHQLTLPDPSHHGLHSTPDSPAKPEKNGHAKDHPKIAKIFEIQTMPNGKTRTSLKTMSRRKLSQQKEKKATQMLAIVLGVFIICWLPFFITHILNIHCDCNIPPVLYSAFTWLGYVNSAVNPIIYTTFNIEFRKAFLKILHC
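Primary screen. Calcium kinetics in induced HEK293 T-REx D2 cells: compound pre-addition 180 s, EC20 dopamine, 180 s more.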
D2 PAM-2 – Beta-Arrestin HTS for Positive Allosteric Modulators of the Human D2 Dopamine Receptor: Potentiators. 0.23% of 360,000 active. potentiation, % (test concentration not listed). D(2) dopamine receptor (Homo sapiens), P14416. AID 624464, 2012. DiscoveRx D2 beta-arrestin cells, luminescence, 90 min; 100% = 57 uM dopamine signal; in the data active means potentiation above about 50%; inconclusive means mostly about 30% to 49%
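D2 cells co-treated with compound plus 50 nM dopamine (EC20) for 90 min at 37 deg C to detect potentiation. Beta-arrestin recruitment was read as enzyme-fragment luminescence after 1 h at ambient temperature. Full response was set by 57 uM dopamine.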
D2 ag-1 – HTS Assay for Allosteric Agonists of the Human D2 Dopamine Receptor: Primary Screen for Agonists. HEK293 T-REx D2 cells, calcium flux agonist mode. 0.53% of 340,000 active. activation, % at 2 µM;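 active means activation over 3 SD above normal in the single-dose calcium agonist read, cut at about 30% in these data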; further: 0% is about no effect
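Agonism scored from kinetic calcium signal (1 read/sec, 180 s) following compound pin transfer, after a 10 s baseline. Cells: HEK293 Trex line expressing inducible D2 receptor coupled to calcium, dye-loaded after overnight culture at 30 C.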
D2 antagonist – HTS Assay for Allosteric Antagonists of the Human D2 Dopamine Receptor: Primary Screen for Antagonists; HEK293 TREx D2 cells, calcium flux, dopamine EC80; 2% of 340,000 active; AID 485344, 2010; inhibition, % at 10 µM; in the data active means inhibition above about 30%; inactive means below that, where a call was filed; further: 0% is about no effect
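Dopamine at EC80 is the agonist stimulus; test compounds precede it by 180 s. Calcium flux read kinetically in a force-coupled, inducible HEK293 T-REx D2 cell line.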
D2 ag-2 – Beta-Arrestin HTS for Positive Allosteric Modulators of the Human D2 Dopamine Receptor: Agonists; AID 624465, 2012; activation, % (test concentration not listed); 0.084% of 360,000 active; DiscoveRx PathHunter D2 beta-arrestin, luminescence, 90 min; 100% = 57 uM dopamine signal; in the data active means activation above about 40%; inconclusive means between about 15% and that limit
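DiscoveRx PathHunter D2 beta-arrestin cells (2,100/well) attached overnight, then compound-stimulated 90 min at 37 C in HBSS/10 mM HEPES/0.1% Tween-20 buffer; beta-galactosidase complementation read by luminescence after 1 h at ambient temperature. Dopamine 57 uM final (EC100) as control.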
Active calls of the source: *; ? = inconclusive; . = not tested or not shown.

SMILES	D2 PAM-1	D2 PAM-2	D2 ag-1	D2 antagonist	D2 ag-2
COc1cccc(CNC(=O)CCc2c(C)nn(-c3ccc(N4CCOCC4)nn3)c2C)c1	-5	.	0	.	.
Cc1ccc(N/C(N)=N/c2nc(C)cc(N3CCCCC3)n2)c(C)c1	-19	-18	8	35*	6
Clc1ccc(CN2C3=NCCCN3c3ccccc32)cc1	6	-6	1	3	-10
NC(=O)c1ccccc1NC(=O)CN1CCOCC1	13	-1	-1	31*	-1
CCCn1ccc2c(OCC(=O)Nc3ccc(F)cc3F)cccc2c1=O	-6	.	0	.	.
CC(=O)NCC(=O)N(Cc1ccco1)C1(C(=O)NC2CCCCC2)CCCCC1	0	-18	1	73*	-5
COc1ccc(S(=O)(=O)Nc2ccc(N3CCOCC3)cc2)cc1Br	5	-36	0	30*	0
CC1=C(C)/C(=N\OS(=O)(=O)c2ccc(C)cc2)C=CC1=O	-2	67*	.	.	48*
CN1CCC=C(C(=O)N2c3ccccc3Sc3ccc(Cl)cc32)C1	-20	-5	0	39*	-2
CCCN(C#N)c1nc(NCC)nc(NC(C)C)n1	4	-14	-2	5	1
CN1C(=O)/C(=C/c2cc(C(C)(C)C)c(O)c(C(C)(C)C)c2)NC1=S	2	52*	-2	-2	?
Cc1ccc(NC(=O)CCCc2nnc3n(C)c(=O)c4sccc4n23)cc1F	.	.	2	.	.
COc1ccc(C(CNC(=O)c2oc3ccc(C)cc3c2C)N2CCOCC2)cc1 (configuration not stated)	-11	.	-2	.	.
COc1ccccc1N1CCN(C(=O)C2CCN(S(=O)(=O)c3ccc4c(c3)CC(C)N4C(C)=O)CC2)CC1 (configuration not stated)	-12	-9	1	-13	-2
O=C(Oc1ccc(Cl)c2ccccc12)N1CCCCC1	-2	-14	-1	56*	-2
COc1ccccc1C(=O)N1CCC(c2noc(-c3ccc(S(=O)(=O)N4CCCC4)cc3)n2)CC1	5	.	1	.	.
COc1ccc(Nc2nc(C)nc3c2nnn3Cc2ccccc2)cc1OC	35*	-1	1	12	2
CCOC(=O)c1c(C)oc2c1cc(O)c1ccccc12	3	58*	0	0	9
Cc1ccc(NC(=O)c2ccc(NC(=O)N3CCSc4ncccc43)cc2)cc1Cl	0	.	0	.	.
COc1cccc(C#Cc2c(C=O)n(C)c3ccccc23)c1	-18	-4	0	-7	-3
CC1CCCN(CCCNC(=O)c2cn(C)c3ccc(S(=O)(=O)N(C)C4CCCCC4)cc3c2=O)C1 (configuration not stated)	-14	-17	0	37*	-1
CC(Oc1ccccc1)C(=O)Nc1ccccc1C(=O)OCc1cc(=O)n2nc(C(C)C)sc2n1 (configuration not stated)	14	.	2	.	.
CC(=O)c1ccc2c(c1)C1C=CCC1C(c1ccncc1)N2 (configuration not stated)	2	86*	7	7	6
O=[N+]([O-])c1ccc(S(=O)(=O)N2CCC3(CC2)OCCN3S(=O)(=O)c2cccs2)cc1	0	72*	0	10	14
COc1ccc(OCC(=O)Nc2ccc(NC(=O)c3cccs3)cc2)cc1	32*	-6	-1	-11	0
SMILES	D2 PAM-1	D2 PAM-2	D2 ag-1	D2 antagonist	D2 ag-2
O=C(NCc1ccc(F)cc1)c1cc2ccccc2o1	52*	-1	-2	-9	1
COc1cc2c(cc1OC)[C@@H]1Cc3ccc(OC)c(OC)c3CN1CC2	-21	-19	4	57*	-2
Cc1ccc2[nH]c3c(N4CCN(Cc5ccccc5)CC4)ncnc3c2c1	-18	-20	1	39*	5
COCCCNC(=O)CCc1c(C)nc2cc(-c3ccc(Cl)cc3)nn2c1C	-3	.	.	.	.
COc1cc(OC)c2c(C)c(CC(=O)NCc3ccccc3OC)c(=O)oc2c1	0	.	-1	.	.
Cc1ccc2nc(SCC(=O)c3ccc(Cl)cc3)nc(=O)n2c1	13	-1	-1	32*	-5
Cc1ccc(C(=O)Nc2oc(-c3ccccc3)cc2C#N)cc1	-31	-16	1	31*	-4
O=C(ONC1=NCCCCC1)c1cccc([N+](=O)[O-])c1	0	55*	0	-5	8
COc1ccc(NS(=O)(=O)c2ccc(NC(=O)c3ccccn3)cc2)cc1	73*	0	0	-1	13
CSc1nc2ccc(NC(=O)c3ccc(F)c(F)c3)cc2s1	-5	-5	2	-11	-2
CN(Cc1nc(-c2ccccn2)no1)S(=O)(=O)c1ccccc1	.	13	4	37*	-1
COc1ccccc1NC(=O)Cn1c(=O)n(C)c(=O)c2sc3c(c21)COC(C)(C)C3	-5	-9	0	32*	4
CCC(=O)N1CCc2cc(S(=O)(=O)NCCC(=O)NCc3ccc(C)cc3)ccc21	-13	.	-1	.	.
CCN(CCO)C(=S)Nc1cc(S(=O)(=O)N(C)C)ccc1C	-24	-11	2	51*	-3
CCOc1ccc(NC(=O)c2oc3ccccc3c2NC(=O)c2ccc(OC)cc2OC)cc1	0	.	0	.	.
CN(CC(=O)Nc1ccc(OC(F)(F)F)cc1)C(=O)/C=C/c1cc2c(cc1[N+](=O)[O-])OCO2	-22	-5	0	80*	-3
Cc1ccc2c(c1)N(C(=O)N1CCC(C(=O)NCc3ccccc3C)CC1)CC(C)O2 (configuration not stated)	5	.	-1	.	.
COc1cccc(NC(=O)CSc2nccn2C2CCCC2)c1	-3	.	0	.	.
Cc1cc(NC(=S)N(CCN2CCCCC2)Cc2ccco2)ccc1Cl	-21	-13	-7	35*	-1
CCN(CC)C(=O)c1cc(S(=O)(=O)N2CCCCC2)c[nH]1	-12	-5	1	33*	2
